The record followed here is PubChem BioAssay AID800 (PCMD, 2007).

Hit rate of the full screen: of about 220,000 compounds, about 650 (0.3%) were called active. The list comes from a sample in which actives are over-represented; it also holds similar structures and randomly drawn compounds. Values without a mark were called inactive. Rule as the data show it: active = inhibition above about 40%; inactive = the rest.

For the experiment, the target named is Coagulation factor XII (Homo sapiens) (UniProt P00748). Put plainly: human FXIIa protease inhibitors, primary screen, biochemical, 1536-well (AID 800).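 Also: 0% = enzyme with no compound and 100% = blank without enzyme.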 The following applies: purified FXIIa, Boc-QGR-AMC fluorogenic substrate, 2 h; at 5 µM; stronger effect = higher value.
Sequence of Coagulation factor XII (Homo sapiens) (P00748 20-372 limits assumed): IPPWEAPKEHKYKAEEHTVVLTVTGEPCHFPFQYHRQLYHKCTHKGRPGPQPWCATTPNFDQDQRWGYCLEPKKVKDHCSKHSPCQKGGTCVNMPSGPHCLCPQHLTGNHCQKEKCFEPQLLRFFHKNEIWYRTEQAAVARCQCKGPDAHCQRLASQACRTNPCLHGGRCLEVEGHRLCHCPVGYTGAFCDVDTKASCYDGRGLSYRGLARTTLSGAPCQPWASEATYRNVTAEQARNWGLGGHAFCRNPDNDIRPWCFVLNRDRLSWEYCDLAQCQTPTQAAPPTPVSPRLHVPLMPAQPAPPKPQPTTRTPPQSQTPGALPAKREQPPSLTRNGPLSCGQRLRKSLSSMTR
Sequence of Coagulation factor XII (Homo sapiens) (P00748 373-615 limits assumed): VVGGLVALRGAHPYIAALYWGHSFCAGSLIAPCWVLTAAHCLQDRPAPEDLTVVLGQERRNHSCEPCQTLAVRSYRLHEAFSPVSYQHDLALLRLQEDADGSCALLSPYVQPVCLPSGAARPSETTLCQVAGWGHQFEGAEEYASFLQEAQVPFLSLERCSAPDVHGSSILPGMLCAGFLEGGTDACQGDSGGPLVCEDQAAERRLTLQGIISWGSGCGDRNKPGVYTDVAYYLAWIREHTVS
What is called inhibition is the drop in the measured response relative to a control, in per cent. For `CCc1ccc2nc(Nc3ncc(C(C)=O)c(C)n3)nc(C)c2c1`, the inhibition is 6.31%.

`COCCN(C(=S)Nc1cccc(Cl)c1C)C(C)c1ccco1` (configuration not stated): the inhibition is 6.59%.

For `CC(C)(C)c1cc(C(=O)N/N=C/c2ccc([N+](=O)[O-])s2)n[nH]1`, the inhibition is 7.22%.

On to `O=C(CN1C(=O)NC2(CCCCCC2)C1=O)NC1CC1`, for which the inhibition is 0.9%.

With `O=C(NNC(=S)NCc1ccccc1)c1ccc(OC(F)F)cc1`, the inhibition was -6.41%.

Consider `CSCC[C@H](NC(=O)CCCn1nnc2ccccc2c1=O)C(=O)O`, for which the inhibition was 4.87%.

On to `Cc1ccc(C2=C/C(=C\c3cccnc3)C(=O)O2)cc1`, for which the inhibition was 10.9%.

Turning to `Nc1nnn(CC(=O)N/N=C/c2ccc(O)cc2)n1`, the inhibition was 16.2%.

`Cc1cccc(NC(=O)c2nc[nH]c2C(=O)NCC(=O)OCc2ccccc2)c1`: the inhibition is 7.76%.

As to `O=C1NNC(c2ccccc2)=N/C1=C\c1ccc(Cl)cc1`, the inhibition is 0.78%.

On to `CN(C)/C=C/c1c(C#N)c(=O)ncn1Cc1ccccc1`, for which the inhibition is 53% (active).

Consider `O=C(c1ccc(F)cc1)n1c(=S)nc2ccccn21`, for which the inhibition is 0.92%.

`CCOC(=O)c1cc(C)nc(S(C)(=O)=O)c1C#N`: the inhibition is 2.84%.

As to `COC(=O)c1c(C)oc(C)c1S(=O)(=O)NCc1ccc(Cl)cc1`, the inhibition is 6.03%.

Regarding `O=[N+]([O-])c1cc([N+](=O)[O-])c2cccnc2c1O`, the inhibition is 3.18%.

In the case of `COc1c(O)cc2oc(-c3ccc(O)c(O)c3)cc(=O)c2c1O`, the inhibition was 2.88%.

As to `COC(=O)CSc1ncnc2c1cnn2-c1ccc(C)cc1C`, the inhibition was 5.55%.

In the case of `Cc1cccc(NC(=O)c2ccc3ccccc3n2)n1`, the inhibition was 16%.

Take `O=C(COc1ccc(Cl)cc1[N+](=O)[O-])N1CCCCC1`: the inhibition is 2.91%.

As to `CC1Cc2ccccc2N1CC(=O)Nc1ccc(S(N)(=O)=O)cc1` (configuration not stated), the inhibition is 7.97%.

In the case of `CN(c1ccccn1)c1ncnc2[nH]ncc12`, the inhibition is 3.53%.

As to `CS(=O)(=O)c1ccc2nc(NC(=O)c3ccc(N4CCCC4=O)cc3)sc2c1`, the inhibition is 1.85%.
